Compound activity from PubChem BioAssay.
Tgondii IFNg: T. gondii growth inhibition with IFN-gamma, primary screen, cell-based; Toxoplasma gondii growth in IFN-gamma-treated host cells; stronger effect = lower value; activity change, negative = inhibition, % (test concentration not listed); 69,000 compounds, 3.8% hits; AID 1259416, 2018; in the data active means activity change below about -70%, passing the limit was not always enough;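 further: host cells are HeLa cells infected with Toxoplasma gondii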
Of the large screens only hits and unclear results are named; the others gave an inactive call; ! = repeats disagree. The entries come from a sample that favours hits as a whole.

CCCOc1ccc2nc(NC(=O)OC)[nH]c2c1	Tgondii IFNg -73.0!
CCCN(Cc1nccn1C)C(=O)c1cn(-c2ccccc2)nn1	none
COc1ccc2c3c(n(C)c2c1)[C@H](CO)N(Cc1ccccn1)CC31CN(Cc2ccccn2)C1	none
Cc1cccc(CCNc2cc(C)nc3ncnn23)c1	none
COc1cccc(NC(=O)CC2NCCNC2=O)c1 (stereo unspecified)	none
COC(=O)c1c(NCc2ccc(F)cc2)c2cccc(Cl)c2[nH]c1=O	Tgondii IFNg -88
N[C@@H]1CCCCN(c2c(F)cc3c(=O)c(C(=O)O)cn(C4CC4)c3c2Cl)C1	none
CCCS(=O)(=O)N1CCOC2(CCCN(c3nnc(C)o3)C2)C1 (stereo unspecified)	none
COC1CCC2(CCN(Cc3cnn(C)c3)CC2)c2ccccc21 (stereo unspecified)	none
CCOc1ccc(NC(=O)N2CCc3nc(-c4cccc(OC)c4)sc3C2)cc1	none
CCOC(=O)c1cc(C)nc2c1c(=O)n(Cc1nc(-c3ccc(OC(C)C)cc3)oc1C)c(=O)n2C	Tgondii IFNg -81.2
O=C(O)CCSc1nc2ccccc2s1	none
O=c1ccc(=O)n(CN2CCN(Cc3ccccc3)CC2)[nH]1	none
Cn1ccc2c(-c3cc(N)nc(N4CCOCC4)n3)ccnc21	none
O=C(Nc1ccccc1)Nc1ccc(-n2ccc(C(F)(F)F)n2)cc1	Tgondii IFNg -81
COc1cccc2cc(-c3ccccc3)c(=O)oc12	none
O=C(NCCN1CCCCCC1)c1nc(-c2ccc(Cl)cc2)n2c1CCCCC2	none
COc1ccc(CN(C)C[C@@H]2OCc3cnnn3CCCC(=O)N([C@H](C)CO)C[C@@H]2C)cc1	none
COC(=O)c1c(NCc2cc(F)cc(F)c2)c2cccc(Cl)c2[nH]c1=O	Tgondii IFNg -98
CN1CCN(C)C2(CCN(C(=O)c3ccn[nH]3)CC2)C1=O	none
O=C(N/N=C/c1ccc([N+](=O)[O-])o1)c1ccc(O)cc1	Tgondii IFNg -81!
Cc1ccc(Nc2nc(C(=O)Nc3cccc(Cl)c3)nc3ccccc23)cc1	none
Cc1ccc(C(=O)NCC2(CO)CCOCC2)cc1NC(=O)C1CCCC1	none
COc1ccc(Cl)cc1NC(=O)Nc1ccc(-c2nc(-c3ccccc3)co2)cc1	none
CCOc1ccc(-c2nc(CN(c3cccc(OC)c3)S(=O)(=O)c3ccccc3C)c(C)o2)cc1	none
COc1ccc2c(c1)NC1(CCN(C(=O)c3cc(OC)c(OC)c(OC)c3)CC1)c1cccn1-2	none
Cc1oc(-c2ccc(Cl)cc2)nc1Cn1nnc(C(=O)Nc2cc(F)ccc2F)c1C	none
Cc1ccccc1-c1nn(-c2ccc(F)cc2F)cc1CN1CCN(CCC(N)=O)CC1	none
Clc1ccc(-c2nc(N3CCC4(CC3)OCCO4)c3ccccc3n2)cc1	none
CC1Cc2cc(CNC(=O)CCNC(=O)c3ccc(F)cc3)ccc2O1 (stereo unspecified)	none
CCOc1cc(C(=O)Nc2ccc(Cl)c(-c3nc4ccccc4[nH]3)c2)cc(OCC)c1OCC	Tgondii IFNg -76
C[C@@H](NC(=O)C[C@H]1C=C[C@@H](NS(=O)(=O)c2cccc(F)c2)[C@H](CO)O1)c1ccccc1	none
COc1ccc(NC(=O)Nc2ccc(-c3nc(-c4ccc(C)cc4C)co3)cc2)cc1	none
COc1ccc(C(=O)N2CCc3c(nc(N4CCCC4)nc3Oc3cccnc3)C2)cc1	none
COc1ccc(C)cc1CNC(Cc1ccsc1)c1nccs1 (stereo unspecified)	none
CNC(=O)c1cc(Oc2ccc(NC(=O)Nc3ccc(Cl)c(C(F)(F)F)c3)c(F)c2)ccn1	Tgondii IFNg -81
CCOC(=O)Nc1nc2ccccc2[nH]1	none
Cc1ccccc1N1CC2(CCN(c3cnccn3)C2)CC1=O (stereo unspecified)	none
COc1ccc(CN2CCC3(CC2)CC(c2cccnc2)CO3)cc1 (stereo unspecified)	none
COc1ccc2oc(=O)c(C(=O)Nc3c(C)n(C)n(-c4ccccc4)c3=O)cc2c1	none
Cc1cccc(CN2C[C@H]3[C@H](C(=O)N(C)C)CCS(=O)(=O)[C@H]3C2)c1	none
CCCCN(CCCC)c1ncnc2c1sc1nc3c(cc12)COC(C)(C)C3	Tgondii IFNg -103
Cc1ccc(OCc2nc(Cc3nc(-c4ccccc4)oc3C)no2)cc1	none
CCOC(=O)C1(Cc2cc(-c3ccccc3C)no2)CCN(Cc2ccccn2)CC1	Tgondii IFNg -77
CN1CCN(c2cccc(Nc3nc4c(-c5ccc(S(C)(=O)=O)cc5)cccn4n3)c2)CC1	none
O=C(Cc1c[nH]c2ccccc12)N1CCN(C(=O)c2cc(-c3ccncc3)n[nH]2)CC1	none
Cc1ccc(-c2nc(CSc3nc4c(=O)[nH]cnc4n3-c3ccccc3)c(C)o2)cc1	Tgondii IFNg -104.5
COc1ccc(-c2nc(CN(C)Cc3ccccn3)c(C)o2)c(F)c1	none
COc1ccc(-c2nc(C)c(C(C)=O)n2O)cc1OC	none
O=C(CN1C(=O)CCc2cc(Br)ccc21)N1CCN(c2ccccn2)CC1	none
CCN(CC)CCOC(=O)C(c1ccccc1)c1ccccc1	none
O=C1CC[C@]2(CCCN(C(=O)COc3ccc4c(c3)OCO4)[C@@H]2c2cccc(F)c2)N1	none
O=C1NC2(CCN(C(=O)c3cnn4cccnc34)CC2)Nc2ccccc21	none
COc1cc(COC2CN(C(=O)c3csc(C(C)=O)c3)CC(=O)N(C(C)C)C2)cc(OC)c1 (stereo unspecified)	none
COc1ccc(NC(=O)N2[C@H]3CCNC[C@@H]2CC3)c(C)c1	none
COC(=O)c1c(NCCO)c2cccc(Cl)c2[nH]c1=O	none
COc1cccc(-c2nc(Cc3nc(-c4ccccc4)oc3C)no2)c1	none
O=C(Cn1c(=O)ccc2cc(S(=O)(=O)N3CCCC3)ccc21)Nc1ccc(F)cc1	none
O=C(c1ccco1)N1CCCC2(CC(Oc3cccnc3)CO2)C1 (stereo unspecified)	none
COc1cc(-c2cccc(C(C)N3CCCC3)c2)cc2cc(C(=O)O)oc12 (stereo unspecified)	none
c1ccc(-c2nnc3n2C2(CCCCC2)Cc2ccccc2-3)cc1	none
Fc1ccccc1-n1cc(-c2ccnc(NCc3ccon3)n2)cn1	Tgondii IFNg -76
CCCCN(C)C(=O)c1nc(-c2cccc(F)c2)n2c1CCCCC2	none
COCc1nc(NC(C)c2nncn2C(C)C)c2cnn(C)c2n1 (stereo unspecified)	none
CCN1c2cc(C)ccc2-n2cccc2C12CCN(S(=O)(=O)c1ccc3c(c1)oc(=O)n3C)CC2	none
Cc1nc(Nc2ncc(C(=O)Nc3c(C)cccc3Cl)s2)cc(N2CCN(CCO)CC2)n1	Tgondii IFNg -76.6
COc1ccc(OC)c(CNC(=O)c2nc(N3CCOCC3)c3ccccc3n2)c1	none
CC1=C(C(=O)Nc2ccc(C)c(Cl)c2)C2(CCN(S(C)(=O)=O)CC2)OC1=O	none
Cc1ccc(CN2CCCn3c(nc(CN4CCCC4)cc3=O)C2)o1	none
NCC[C@@H]1CC[C@@H](NC(=O)NC2CCCCC2)[C@@H](CO)O1	none
c1csc(-c2cc(-c3cccs3)nc(-c3cccs3)c2)c1	none
C#Cc1cccc(Nc2ncnc3cc(OCCOC)c(OCCOC)cc23)c1	none
c1ccc(-c2nc3ccccc3[nH]2)cc1	none
Nc1ncccc1CN1CCN(C(c2ccccc2)c2ccccc2)CC1	none
O=C(CCc1nc2ccccc2[nH]1)NCCc1ccc(C(F)(F)F)cc1	none
